# Compounds with a hit are over-represented: about 0.98% of the library has one in this group of screens.
# Keap1-Nrf2 PPI – Keap1-Nrf2 protein-protein interaction inhibitors, primary screen, biochemical, fluorescence polarization, single point; inhibition, % at 9.4 µM; 340,000 tested, 0.15% active; Keap1 Kelch-Nrf2 peptide fluorescence polarization, 1536-well; AID 504523, 2011; in the data active = inhibition above about 12%;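 note: human Keap1 Kelch domain with fluorescein labeled Nrf2 9mer peptide probe; higher means more block of Keap1 binding to Nrf2 peptide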
# Target sequence (Q14145 whole entry, looked up, the tested form may be a part): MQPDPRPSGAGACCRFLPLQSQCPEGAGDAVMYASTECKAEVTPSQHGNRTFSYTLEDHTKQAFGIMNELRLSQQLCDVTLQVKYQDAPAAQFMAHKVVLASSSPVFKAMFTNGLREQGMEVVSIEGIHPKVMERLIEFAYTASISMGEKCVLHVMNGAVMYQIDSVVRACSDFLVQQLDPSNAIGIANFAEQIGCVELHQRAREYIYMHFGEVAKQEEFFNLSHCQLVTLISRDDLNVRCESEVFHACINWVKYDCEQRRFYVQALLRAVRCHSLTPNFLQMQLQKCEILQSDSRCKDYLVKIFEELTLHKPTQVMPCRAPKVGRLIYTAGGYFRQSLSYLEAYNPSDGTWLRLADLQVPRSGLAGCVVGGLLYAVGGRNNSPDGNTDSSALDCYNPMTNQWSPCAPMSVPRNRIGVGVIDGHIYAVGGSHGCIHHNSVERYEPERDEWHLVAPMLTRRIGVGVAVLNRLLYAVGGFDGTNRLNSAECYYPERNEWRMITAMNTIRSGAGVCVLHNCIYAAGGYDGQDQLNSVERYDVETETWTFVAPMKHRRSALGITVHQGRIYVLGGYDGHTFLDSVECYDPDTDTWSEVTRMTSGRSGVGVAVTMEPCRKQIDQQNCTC
# EBV gp42 inh – Epstein-Barr virus gp42 inhibitors, primary screen, biochemical, uHTS, fluorescence polarization; Glycoprotein 42 (Epstein-Barr virus (strain AG876)), Q1HVG2; Fluorescence polarization binding assay, mP read-out; inhibition, % (tested at 21.74 µM); 220,000 tested, 0.42% active; AID 1085, 2008; in the data active = inhibition above about 50%
# LANA DNA inh – inhibitors of KSHV C-LANA binding to DNA, primary screen, biochemical, fluorescence polarization, FAM-LBS DNA, MBP-C-LANA, single point; Kaposi's sarcoma herpesvirus LANA C-terminal domain (residues 932-1162) DNA binding; inhibition, % at 9 µM; 340,000 tested, 0.078% active; AID 504423, 2011;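 active = highest replicate inhibition at or above 60% at 9 µM, even if other replicates fall short; inactive = all replicates below 60% inhibition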
# Cardiac RTF inh – cardiac RTF calcium sensitivity inhibitors, primary screen, biochemical, IANBD-TnC fluorescence, EC70 calcium; 340,000 tested, 0.12% active; inhibition, % at 7.15 µM; Troponin I, cardiac muscle (Homo sapiens) + Troponin T, cardiac muscle (Homo sapiens) + …; IANBD-labeled cardiac RTF, Ca2+ fluorescence; AID 493244, 2011;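 active = inhibition above the mean inhibition of all tested compounds plus 3 SD, cut at about 17% in these data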;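 note: assay run at fixed EC70 calcium of 1.6 mM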
# cardiac RTF act – cardiac RTF calcium sensitivity activators, primary screen, biochemical, IANBD-TnC fluorescence, EC20 calcium | activation, % at 7.2 µM | AID 493008, 2010 | Troponin I, cardiac muscle (Homo sapiens) + Troponin T, cardiac muscle (Homo sapiens) + … | IANBD-labeled TnC RTF fluorescence at EC20 calcium; 0% EC20 calcium, 100% full calcium | 340,000 tested, 0.24% active;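 active = activation above the mean over all tested compounds plus 3 SD, cut at about 30% in these data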;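 note: rise in fluorescence read as greater calcium sensitivity of cardiac thin filaments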
# E coli Lon inh – inhibitors of E. coli Lon protease, primary screen, biochemical, fluorescence polarization | 360,000 tested, 0.42% active | purified E. coli Lon protease | AID 602123, 2011 | inhibition, % at 7.94 µM | P0A9M0; in the data active = inhibition above about 13%, passing the limit was not always enough
# A number is an active result; . = inactive; / = no result shown.
SMILES,Keap1-Nrf2 PPI,EBV gp42 inh,LANA DNA inh,Cardiac RTF inh,cardiac RTF act,E coli Lon inh
COc1ccc(-n2c(O)c(/C=C/C=Nc3ccccc3)c(=O)[nH]c2=O)cc1,.,.,.,.,202,.
CN(CC=CCN(C)P(=S)(N1CC1)N1CC1)P(=S)(N1CC1)N1CC1,.,/,.,.,.,.
COc1ccc(C(=O)OCC2CN2c2cccc([N+](=O)[O-])c2)cc1 (centres undefined),/,/,/,/,/,.
COc1ccc(-n2c(O)c(/C(C)=N/Nc3ccccc3)c(=O)[nH]c2=O)cc1,.,.,.,.,.,.
O=C1NC(=O)C(=Cc2ccc(N3CCOCC3)o2)C(=O)N1,.,.,.,.,47,.
O=C1NC(=O)N(c2ccc3c(c2)OCO3)C(=O)/C1=C/c1ccc(N2CCCCC2)o1,.,.,.,.,78,.
O=c1[nH]c(=O)n(C2CCCCC2)c(O)c1/C=C/C=Nc1ccccc1,.,.,.,.,55,.
Cc1ccc(-n2c(O)c(/C=C/C=Nc3ccccc3)c(=O)[nH]c2=O)cc1,.,.,.,.,39,.
CN1C(=O)/C(=C\N2CCc3ccccc32)C(=O)NC1=S,.,90,.,.,.,.
CC(C)C[C@H]1C(=O)N2CCCC2[C@]2(O)O[C@](NC(=O)[C@@H]3C=C4c5cccc6[nH]cc(c56)CC4N(C)C3)(C(C)C)C(=O)N12 (some centres undefined),16,97,.,.,31,.
CCOc1ccc(-n2c(O)c(C=Nc3ccc(N(CC)CC)cc3)c(=O)[nH]c2=O)cc1,.,82,.,.,.,.
O=c1[nH]c(=O)n(-c2ccccc2)c(O)c1/C=C/C=Nc1ccccc1,.,.,.,.,78,.
Cn1cc(C=C(C#N)C#N)c2ccccc21,53,.,.,.,.,.
C=CCn1c(O)c(/C=C/C=Nc2ccccc2)c(=O)[nH]c1=O,.,.,.,.,.,.
C[C@]12C[C@H](O)[C@@H](O)C[C@@H]1CC[C@@H]1[C@@H]2CC[C@]2(C)C(=O)CC[C@@H]12,/,/,/,/,/,.
O=S(=O)(c1cc(Cl)cc(Cl)c1)N1Cc2cc(-c3ccccc3)ccc2-n2nncc2C1,/,/,/,/,/,.
O=C1NC(=S)N(c2ccccc2)C(=O)/C1=C/c1ccco1,.,/,88,.,.,.
Cc1cc2c(cc1C)NP(=S)(c1ccccc1)N2,.,/,.,.,.,.
CCn1c(O)c(C=Nc2ccc(N3CCOCC3)cc2)c(=O)n(CC)c1=S,.,177,.,.,130,.
CCN(CC)c1ccc(/C=C2\C(=O)NC(=S)N(C)C2=O)o1,.,.,.,.,53,.
COC(=O)Cn1cc(/C=C2\C(=O)NC(=O)N(c3ccc(OC)cc3)C2=O)c2ccccc21,.,/,.,.,.,.
COc1ccc(N2C(=O)/C(=C/c3ccc(N(C)C)o3)C(=O)NC2=S)cc1,.,/,.,.,55,.
CCOC(=O)[C@]12Cc3cc(C)ccc3[C@H]1N(C1CCCCC1)C(=O)c1cc(OC)ccc12,/,/,/,/,/,.
Cn1cccc1/C=C1\C(=O)NC(=O)N(Cc2ccccc2Cl)C1=O,.,58,.,.,.,.
CN1Cc2c(c(C#N)c(N)n(C)c2=S)CC1(C)C,16,52,.,.,50,40
SMILES,Keap1-Nrf2 PPI,EBV gp42 inh,LANA DNA inh,Cardiac RTF inh,cardiac RTF act,E coli Lon inh
COc1cc2c(C(=O)N3CCN(C)CC3)c(C)n(C)c2cc1Br,.,.,.,.,.,20
COc1ccc(CC2NCC(O)C2OC(C)=O)cc1 (centres undefined),.,/,.,.,.,.
CCN(CC)c1ccc(C=C2C(=O)N(C)C(=S)N(C)C2=O)o1,.,.,.,.,.,.
O=C1NC(=O)N(c2ccc3c(c2)OCO3)C(=O)/C1=C\c1ccc(-c2ccccc2C(=O)O)o1,.,.,.,.,.,.
C[C@@H]1CN([C@@H](C)CO)C(=O)CCCn2nncc2CO[C@@H]1CN(C)C(=O)Oc1cccc2ccccc12,/,/,/,/,/,.
O=c1[nH]c(=O)n(C2CCCCC2)c(O)c1C=Nc1ccc(N2CCOCC2)cc1,.,.,198,.,.,.
CC(C)[C@@]1(NC(=O)[C@@H]2C=C3c4cccc5[nH]cc(c45)C[C@H]3N(C)C2)O[C@@]2(O)[C@@H]3CCCN3C(=O)[C@H](Cc3ccccc3)N2C1=O,/,112,/,/,/,/
O=c1[nH]c(=S)n(-c2ccc(Cl)cc2)c(O)c1C=Nc1ccc(N2CCOCC2)cc1,.,.,.,.,.,.
Cc1ccc(N/N=C/c2c(O)n(-c3ccccc3)c(=O)[nH]c2=O)cc1,.,.,.,.,.,.
CCOc1cccc(N2C(=O)/C(=C/c3ccco3)C(=O)NC2=S)c1,.,/,/,.,.,.
CC(C)[C@@]1(NC(=O)[C@@H]2C[C@@H]3c4cccc5[nH]cc(c45)C[C@H]3N(C)C2)O[C@@]2(O)[C@@H]3CCCN3C(=O)[C@H](Cc3ccccc3)N2C1=O,.,.,.,.,.,.
COc1ccc(-c2ccc3c(c2)CN(C(=O)CCc2ccccc2)Cc2cnnn2-3)cc1,/,/,/,/,/,.
CC(C)NC1C2CCC(CC2)C1(O)c1ccc(Cl)c(Cl)c1 (centres undefined),/,/,/,/,/,.
CCN(CC)c1ccc(/C=C2\C(=O)NC(=S)N(c3ccc(OC)cc3OC)C2=O)o1,.,/,.,.,76,.
ClCCN(CCCl)c1ccc(C=Cc2ccncn2)cc1,/,/,/,/,/,.
CC(C)[C@H]1C(=O)N2CCC[C@H]2[C@]2(O)O[C@](NC(=O)[C@@H]3C=C4c5cccc6[nH]cc(c56)C[C@H]4N(C)C3)(C(C)C)C(=O)N12,15,112,.,.,.,64
Cc1cc(C)cc(N2C(=O)/C(=C\c3ccc(N4CCN(C)CC4)o3)C(=O)NC2=S)c1,/,.,/,/,/,.
CC(OC(=O)c1cn(C)c2ccccc12)C(=O)N(C)c1ccccc1 (centres undefined),.,/,.,.,.,.
COc1ccc(N2C(=O)NC(=O)/C(=C\c3cn(C)c4ccccc34)C2=O)cc1,.,/,.,.,523,.
NC(Cc1ccc(F)cc1)c1csc(Nc2ccccn2)n1 (centres undefined),/,/,/,/,/,.
C[C@@H]1CN([C@@H](C)CO)C(=O)CCCn2nncc2CO[C@H]1CN(C)C(=O)Oc1ccc2ccccc2c1,/,/,/,/,/,.
CCOc1cc(C=C2C(=O)NC(=S)NC2=O)ccc1O,12,/,.,.,.,.
CCN(CC)c1ccc(N=Cc2c(O)n(-c3ccccc3)c(=O)[nH]c2=O)cc1,.,.,.,.,.,.
